Data: PubChem BioAssay AID463173 (ICCB-Longwood Screening Facility, Harvard Medical School, 2010)
Among all 52,000 compounds or so, about 4,300 (8.3%) were called active. Cut-off read from the data, not from the text of the source: active = survival mostly below about 52% (no sharp cut-off); inactive = mostly above about 56%. Only a selection was taken, and actives are over-represented in it overall.

system: DeltatarO mutant; assay: growth inhibition of S. aureus wild type versus tarO mutant, primary screen, teichoic acid synthesis inhibitors, RN4220, OD600 (AID 463173); conditions: OD600, 18 h, stronger effect = lower value, screened at 18.75 µg/mL (by protocol)

SMILES | survival
COc1ccccc1CNC(=O)C(NS(=O)(=O)c1ccc2c(c1)CCN2C(C)=O)C(C)C (configuration not stated) | 79% (inactive)
CCN1c2ccccc2-c2nc(SCC(=O)NCc3ccc(C)cc3)ncc2S1(=O)=O | 105% (inactive)
CC(C)C[C@H](N)c1nnc(SCc2ccc(Cl)cc2Cl)o1 | 38% (active)
CC(=O)c1ccc(NC(=O)CSc2nnc3ccc(-c4ccc(Cl)cc4)nn23)cc1 | 83% (inactive)
Cc1cc(Br)ccc1NC(=O)C(Cc1ccccc1)NS(=O)(=O)c1ccc(Br)s1 (configuration not stated) | 114% (inactive)
O=C1COc2cc(S(=O)(=O)CCC(=O)NC3CCCCC3)c(Cl)cc2N1 | 93% (inactive)
Cc1cccc(-c2nc3cc(NC(=O)COc4ccccc4F)ccc3o2)c1 | 103% (inactive)
CC(=O)Nc1ccc(N(C(=O)Cn2nnc3ccccc32)C(C(=O)NCc2ccccc2)c2ccc(C)cc2)cc1 (configuration not stated) | 38% (active)
Cc1cccc(Cn2c(=O)n3nc(-c4ccccc4)nc3c3ccccc32)c1 | -16% (active)
Cc1ccc2c(=O)cc(C(=O)Nc3sc4c(c3C(=O)NCc3ccco3)CCC4)oc2c1 | 78% (inactive)
O=C(NCC(c1cccnc1)N1CCc2ccccc21)c1ccc(F)c(F)c1 (configuration not stated) | 52% (inactive)
CCOC(=O)C1CCN(C(=O)Cc2cccc3ccccc23)CC1 | 82% (inactive)
CCN(CC)S(=O)(=O)c1ccc2c(c1)N(CC(=O)N(C)Cc1ccccc1)C(=O)CO2 | 82% (inactive)
O=C(CSc1ccc(-c2ccccn2)nn1)Nc1ccc(F)cc1F | 38% (inactive)
Cc1ccc(-n2nc(C(=O)N3CCCCC3)c(=O)n(C)c2=O)cc1 | 52% (active)
CCCCc1nn2c(C)c(-c3ccc(OCC)cc3)nc2s1 | 103% (inactive)
Cc1cccc(-n2c(SCC(=O)Nc3ccc(C)c(C)c3)nc3n[nH]c(C)c3c2=N)c1 | 87% (inactive)
CCCOC(=O)c1ccc(Nc2c(C(=O)OCC)cnc3c(C)cc(Cl)cc23)cc1 | 11% (active)
Cn1c(=O)c2c(nc(N3CCOCC3)n2Cc2ccccc2Cl)n(C)c1=O | 46% (active)
Cn1c(=O)oc2cc(S(=O)(=O)N3CCC(C(=O)N4CCN(c5ccc(Cl)cc5)CC4)CC3)ccc21 | 56% (inactive)
COc1cc(C(=O)Nc2ccccc2-c2nc(-c3ccccc3)no2)cc(OC)c1OC | 66% (inactive)
CCOc1ccccc1NC(=O)Cn1cc(C(=O)c2ccc(Cl)cc2)c(=O)c2ccc(C)nc21 | 87% (inactive)
CC(=O)c1ccc(NC(=O)CCCSc2nc(-c3ccco3)cc(C(F)(F)F)n2)cc1 | 98% (inactive)
Cc1ccc(Cn2cc3c(n2)-c2c(oc(C(=O)Nc4ccc(F)cc4F)c2C)CC3)cc1 | 85% (inactive)
Cc1ccc(-c2c(CN3CCN(c4cc(C)ccc4C)CC3)csc2C)cc1 | 126% (inactive)

SMILES | survival
CCOC(=O)c1cnc2c(C)c(C)ccc2c1NCCCCCO | 84% (inactive)
O=C(Nc1onc2c1CCCC2)c1ccccc1 | 105% (inactive)
COc1ccc(NC(=O)CCCc2nc(-c3ccco3)no2)c(OC)c1 | 107% (inactive)
CNC(=O)C1CCC(Cn2c(=O)c3sccc3n(Cc3cc(C)ccc3C)c2=O)CC1 (configuration not stated) | 47% (active)
O=C(CC1Nc2ccccc2NC1=O)Nc1cccc2ccccc12 (configuration not stated) | 93% (inactive)
CCc1cccc(CC)c1NC(=O)Cn1nnc2sc(-c3ccccc3)cc2c1=O | 49% (inactive)
COc1ccc(NC(=O)Nc2nnc(N(C)C3CCCCC3)s2)c(OC)c1 | 70% (inactive)
Cc1ccc(-n2ncc3c(NC(C)c4ccccc4)ncnc32)cc1 (configuration not stated) | 94% (inactive)
CC(=O)Nc1ccc(NC(=O)c2oc3c(c2C)-c2nn(Cc4ccccc4Cl)cc2CC3)cc1 | 61% (inactive)
CCc1ccc(C(=O)c2cn(Cc3ccccc3)c3cc(OC)c(OC)cc3c2=O)cc1 | 58% (inactive)
Cn1c(=O)c2c(nc(SCC(=O)Nc3ccc(F)cc3)n2Cc2ccccc2F)n(C)c1=O | 140% (inactive)
CCOC(=O)c1sc2cccc(F)c2c1S(=O)(=O)N1CCN(c2cccc(Cl)c2)CC1 | 102% (inactive)
OCCNc1nc(-c2cccnc2)nc2ccccc12 | 93% (inactive)
CCOc1ccccc1NC(=O)C1=C(C)Nc2ncnn2C1c1cccs1 (configuration not stated) | 37% (active)
Cc1ccc(C(=O)Nc2cccc(-c3nc4cccnc4s3)c2C)cc1 | 111% (inactive)
Cc1cc(-n2c(C)nc3ccccc3c2=O)ccc1NC(=O)c1ccc([N+](=O)[O-])cc1 | 83% (inactive)
COc1cc(NC(=O)Cn2c(=O)n(Cc3ccccc3)c(=O)c3oc4ccccc4c32)cc(OC)c1 | 85% (inactive)
COc1cc(OC)c(-c2cc(C(=O)NCc3ccc(F)cc3)c3c(-c4ccccc4)[nH]nc3n2)cc1OC | 98% (inactive)
Cc1cccc(OCCCn2c(CCNC(=O)C3CCCCC3)nc3ccccc32)c1 | 37% (inactive)
CCCCC(CC)C(=O)Nc1nnc(C(C)C)s1 (configuration not stated) | 91% (inactive)
O=C(Nc1ccc(O)c(-c2nc3ccccc3o2)c1)c1cccs1 | 75% (inactive)
CC(=O)c1ccc(NC(=O)Cn2c(=O)cc(C)c3c(C)nn(-c4cccc(F)c4)c32)cc1 | 81% (inactive)
CCOC(=O)c1cnc2c(C)cccc2c1Nc1ccc(OC(C)C)cc1 | 2% (active)
CC(C)NC(=O)CN1CCN(c2ccc(F)cc2)CC1 | 87% (inactive)
Cc1ccc(-c2nc3cc(C(C)C)ccc3o2)cc1NC(=O)c1cccs1 | 57% (inactive)

SMILES | survival
Cc1sc2c(c1C)c(=O)n(CCc1ccccc1)c(=O)n2Cc1cccc(F)c1 | 16% (active)
O=C(NCc1ccccc1F)c1ccc(CSc2nc3cccnc3n2Cc2ccccc2)cc1 | 75% (inactive)
Cc1cccc(NC(=O)C(NS(=O)(=O)c2cccc3nsnc23)c2ccccc2)c1C (configuration not stated) | 95% (inactive)
COc1ccc(NC(=O)NC(C)c2c(-n3cccc3)sc3c2CCN(C)C3)c(OC)c1 (configuration not stated) | 70% (inactive)
Cc1ccc2cccc(NC(=O)c3ccc(-c4cccc(Cl)c4)o3)c2n1 | 49% (active)
O=C(NCCc1ccccc1)c1cc(-c2ccccc2)nc2n[nH]c(-c3ccccc3)c12 | 55% (inactive)
O=C(NCc1cccs1)c1ccc(Cn2c(SCc3ccc(F)cc3)nc3cccnc32)cc1 | 84% (inactive)
CCS(=O)(=O)c1ccccc1C(=O)N1CCN(c2nc3ccccc3s2)CC1 | 55% (inactive)
COc1ccccc1C(=O)n1nc(-c2cccnc2)nc1NCc1ccccc1 | 64% (inactive)
CNC(=O)C1c2ccccc2Oc2ccccc21 | 91% (inactive)
Cc1ccc(CSc2nc(-c3ccc(C(C)(C)C)cc3)nc3cc(=O)[nH]n23)cc1 | 89% (inactive)
CCN(CC)c1cc(C)c2cc(NC(=O)c3cc(OC)cc(OC)c3)ccc2n1 | 59% (inactive)
Cc1cc(SCC(=O)NCc2ccccc2Cl)nc(=O)[nH]1 | 96% (inactive)
N#Cc1nc(-c2ccc(COc3ccccc3)o2)oc1NCc1ccccc1 | 70% (inactive)
CCCN(C(=O)Cn1ncc2c([nH]c3ccccc32)c1=O)c1ccc(F)cc1 | 101% (inactive)
Cc1nc(N2CCCCC2)c(C#N)c2c1COC(C)(C)C2 | 81% (inactive)
O=C(NCc1nc(-c2ccccc2)no1)c1ccco1 | 68% (inactive)
CC(=O)N1CCc2cc(S(=O)(=O)NC(CC(C)C)C(=O)Nc3ccc(C(C)C)cc3)ccc21 (configuration not stated) | 61% (inactive)
CCOC(=O)c1cnn2c(C(F)(F)F)cc(-c3ccc(Br)cc3)nc12 | 102% (inactive)
O=C1NC(=O)C2C3c4ccccc4C(c4ccccc43)C12 (configuration not stated) | 98% (inactive)
Cc1ccc(N2CC(C(=O)NCc3nnnn3-c3ccc(C)c(C)c3)CC2=O)cc1 (configuration not stated) | 69% (inactive)
Cc1nn2c(=O)cc(COC(=O)c3ccccc3NC(=O)c3cccs3)nc2s1 | 74% (inactive)
COc1ccc(Cn2ccnc2SCC(=O)Nc2nc3ccccc3s2)cc1 | 84% (inactive)
Cc1ccccc1C(=O)Nc1cccc(OCc2cc(=O)n3c4c(sc3n2)CCCC4)c1 | 101% (inactive)
CCN(c1ccccc1)S(=O)(=O)c1ccc(NC(=O)c2nc(SC(C)C)ncc2Cl)cc1 | 44% (active)

SMILES | survival
COc1cccc(-c2nc3c(C#N)c[nH]n3c2NC2CCCCC2)c1OC | 60% (inactive)
Cc1ccc(CCNC(=O)Cn2ncc3c([nH]c4ccccc43)c2=O)cc1 | 102% (inactive)
Cc1ccccc1NC(=O)c1c(NC(=O)Cc2ccccc2)sc2c1CCC2 | 29% (active)
Cc1ccc(-n2nc(C)c3c(C)cc(=O)n(CC(=O)N4CCCc5ccccc54)c32)cc1 | 80% (inactive)
CCOC(=O)C1CCN(c2cc3c(cc2NC(=O)c2ccc(Cl)cc2)n(C)c(=O)n3C)CC1 | 93% (inactive)
Cc1ccc2nc(NC(=O)CSc3nccn3Cc3ccc(F)cc3)sc2c1 | 99% (inactive)
CCOC(=O)C1CCCN(C(=O)c2ccc(OCC)cc2)C1 (configuration not stated) | 77% (inactive)
CCC(=O)N1c2ccc(S(=O)(=O)NCCc3ccccc3)cc2CC1C (configuration not stated) | 77% (inactive)
Cc1ccc(NC(=O)CCNS(=O)(=O)c2ccc(Br)s2)cc1 | 50% (active)
COc1ccc(CN2CCCN(CC(=O)Nc3ccc4c(c3)OCCO4)S2(=O)=O)cc1 | 74% (inactive)
Cc1cn2c(=O)cc(COC(=O)c3cccc(NC(=O)COc4ccccc4C)c3)nc2s1 | 85% (inactive)
CCCCN(CCCNC(=O)c1cc(Nc2ccc(OC)cc2OC)nc2ccccc12)Cc1ccccc1 | 99% (inactive)
CCCN(CCC)C(=O)CSc1nnc2cc(C)c3ccccc3n12 | 76% (inactive)
Cc1ccc(S(=O)(=O)Nc2ccc3nc(-c4ccc(F)cc4)oc3c2)cc1 | 11% (active)
Cc1ccc(N(C)C(=O)C2CCN(S(=O)(=O)c3cn(C)cn3)CC2)cc1 | 37% (active)
Cc1ccc(S(=O)(=O)NC2CCCCC2)c2nsnc12 | 78% (inactive)
Cc1ccc(-n2ncc3c(N(CCO)Cc4ccccc4)ncnc32)cc1 | 8% (active)
CCOc1ccc(CNC(=O)C2CCCN(S(=O)(=O)c3ccc4c(c3)CCCC(=O)N4)C2)cc1 (configuration not stated) | 75% (inactive)
COc1ccc(NC(=O)c2cc(C)nc3c2c(C)nn3-c2cccc(Cl)c2C)c(OC)c1 | 88% (inactive)
O=C(CCCn1c(=O)c2cccn2c2ccccc21)NCCc1ccc(Cl)cc1 | 32% (active)
CCOC(=O)c1ccc(NC(=O)c2c(NCc3ccc(OC)c(OC)c3OC)sc3c2CCC(C)C3)cc1 (configuration not stated) | 123% (inactive)
COCCn1c(C)cc(O)c(C(c2ccccc2)N2CCN(C)CC2)c1=O (configuration not stated) | 95% (inactive)
